Screening results as filed in PubChem.
An excerpt weighted towards active compounds, which were near 3.4% of everything screened.
MITF inh – human MITF inhibition, primary screen; O75030; AlphaScreen MITF homodimerization, bead proximity signal; inhibition, % at 2.6 µM; actives 0.91% (n = 650,000); in the data active = inhibition above about 50%;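 also: 0% = vehicle wells with protein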
GPR151 activ – activators of human GPR151; actives 1% (n = 650,000); Q8TDV0; PathHunter beta-arrestin GPR151 cells, luminescence; activation, % at 11.2 µM; in the data active = activation above about 4.9%;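 also: 0% = median of compound wells and 100% = cells with positive control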
FBW7 act – activators of human E3 ligase FBW7 | Q969H0 | AlphaScreen FBW7–phospho-cyclin E peptide binding, activator screen | normalized activity (activation), % at 26.1 µM | actives 0.13% (n = 650,000) | AID 1259310; in the data active = normalized activity above about 1.9%;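 also: purified mutant Fbw7 with reduced substrate affinity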
Target sequence (Q969H0 whole entry, looked up): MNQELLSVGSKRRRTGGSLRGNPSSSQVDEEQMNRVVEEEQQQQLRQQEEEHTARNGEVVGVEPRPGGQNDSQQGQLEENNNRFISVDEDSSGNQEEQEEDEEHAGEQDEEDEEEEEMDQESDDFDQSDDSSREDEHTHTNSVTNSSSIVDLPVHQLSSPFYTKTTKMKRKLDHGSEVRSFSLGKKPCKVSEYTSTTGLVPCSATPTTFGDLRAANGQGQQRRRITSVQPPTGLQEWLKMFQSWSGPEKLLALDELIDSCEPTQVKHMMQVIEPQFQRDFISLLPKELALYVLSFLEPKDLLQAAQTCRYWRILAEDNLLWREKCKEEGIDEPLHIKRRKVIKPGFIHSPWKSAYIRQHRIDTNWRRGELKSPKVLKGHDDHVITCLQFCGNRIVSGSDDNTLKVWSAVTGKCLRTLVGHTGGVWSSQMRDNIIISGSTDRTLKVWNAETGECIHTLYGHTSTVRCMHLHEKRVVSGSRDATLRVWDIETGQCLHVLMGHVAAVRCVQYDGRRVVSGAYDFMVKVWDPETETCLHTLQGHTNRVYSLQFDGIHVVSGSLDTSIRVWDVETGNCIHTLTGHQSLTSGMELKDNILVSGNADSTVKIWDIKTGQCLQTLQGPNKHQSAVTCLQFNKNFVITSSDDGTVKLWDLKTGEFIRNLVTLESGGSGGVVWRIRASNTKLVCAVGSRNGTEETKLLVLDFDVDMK
TEAD-YAP inh – TEAD-YAP interaction inhibition | inhibition, % at 9.12 µM | actives 1.4% (n = 640,000) | AID 1259422 | HEK-TIYL cells, TEAD-Gal4/YAP UAS-luciferase luminescence; in the data active = inhibition above about 32%;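 also: 0% = median of test compound wells and 100% = reference inhibitor wells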
GPR151 conf act – human GPR151 activation, confirmation screen. shares compounds with GPR151 activ. GPR151 PathHunter beta-arrestin cells, luminescence, 90 min; % of EA-reagent control over plate median. activation, % at 11.2 µM. 6,700 tested, under 10 active. AID 1508609;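 active = mean percent activation across replicates above the confirmation screen cutoff of 4.91%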
GPR119 counter – counter-screen for GPR151 activators: effect on human GPR119; actives 0.3% (n = 6,700); AID 1508611; shares compounds with GPR151 activ; activation, % at 11.2 µM; GPR119 PathHunter beta-arrestin cells, luminescence, 90 min; 0 = compound-well median, 100 = enzyme-acceptor control;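 active = mean percent activation in the counterscreen above 29.09%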;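 also: counterscreen on off-target GPR119 to flag nonselective hits from the GPR151 activator screen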
Active calls of the source: *; . = no result given.

SMILES | MITF inh | GPR151 activ | FBW7 act | TEAD-YAP inh | GPR151 conf act | GPR119 counter
O=C(CCc1nnc(COc2ccccc2)o1)NCc1nc2ccccc2s1 | 9 | 5.1* | 0 | -1 | 1 | 6
COc1ccc(S(=O)(=O)Nc2ccc3oc4c(c3c2)CCCC4)cc1[N+](=O)[O-] | -4 | 6.4* | 0 | 10 | 0 | 1
CCCCNc1c(N2CCCC(C(=O)OCC)C2)c(=O)c1=O (stereo unspecified) | 1 | 5.1* | 0 | -1 | 3 | 6
COc1cccc(C(=O)COC(=O)c2cccc(NC(=O)c3ccccc3)c2)c1 | -3 | 6.1* | 0 | -4 | 0 | -7
CCOC(=O)c1ccc(CN(Cc2ccc(F)cc2)S(=O)(=O)c2ccc(F)c(C(=O)Nc3c(C)cccc3CC)c2)cc1 | 19 | 2 | 0 | -3 | . | .
CCCCCn1c(SCC(=O)OCC)nc2cc(C(=O)NC3CCCCC3)ccc2c1=O | -7 | 5.4* | 0 | 1 | 0 | 4
O=CN1CCc2c([nH]c3ccc(F)cc23)C12CCN(CCCOc1ccccc1)CC2 | -6 | -1 | 0 | -21 | . | .
CCn1c(=O)c(-c2ccccc2)c(O)c2ccccc21 | 7 | -2 | 0 | 0 | . | .
O=C(Nc1ccc(Nc2cc(-n3ccnc3)ncn2)cc1)c1ccc(F)cc1F | -13 | 0 | 0 | 21 | . | .
CCCCNC(=O)c1cnn2c(C)c(Cc3ccc(F)cc3)c(C)nc12 | -4 | 8.3* | 0 | -3 | 1 | 14
CCc1ccccc1NS(=O)(=O)c1ccc2oc(=O)ccc2c1 | 8 | 13* | 0 | 8 | 0 | 7
COC(=O)c1c(NC(=O)c2ccc3c(c2)OCO3)sc(C)c1C | 0 | 0 | 0 | -9 | . | .
CCC[C@@H]1NC(=O)[C@@H]2C[C@H](NCc3ccccc3)CN2C1=O | 19 | -1 | 0 | 9 | . | .
CCCCNC(=O)CSc1nc(Nc2ccc3c(c2)OCO3)c2ccccc2n1 | 2 | 1 | 0 | 17 | . | .
CC(C)C(=O)Nc1ccc(S(=O)(=O)NCC2(c3ccccc3)CCOCC2)cc1 | 0 | 5.2* | 0 | -7 | 0 | -5
CCSc1nnc2c(n1)OC(c1cc(OC)c(OC)cc1Br)Nc1ccccc1-2 (stereo unspecified) | -3 | 1 | 0 | -12 | . | .
NC(=O)c1ccc(-c2cccc(C(=O)NCCc3ccc(O)cc3)n2)cc1 | 47 | 5.4* | 0 | 18 | 1 | 6
CC(SCc1ccccc1)C(=O)NCc1cccnc1 (stereo unspecified) | 5 | 8.0* | 0 | -5 | -1 | -9
CCOc1ccc(NC(=O)C(Sc2ccccc2)c2ccccc2)c([N+](=O)[O-])c1 (stereo unspecified) | 7 | 6.1* | 0 | -14 | 1 | 18
COCCCNc1c2c(nc3nnnn13)CCCC2 | 5 | 6.1* | 0 | 5 | 0 | -2
O=C(Cc1ccccc1)Nc1nnc(SCC(=O)N2CCc3ccccc32)s1 | 8 | 2 | 0 | 5 | . | .
N#Cc1ccc(COC(=O)c2ccccn2)cc1 | 28 | 5.0* | 0 | 7 | 0 | -5
COc1ccc(O)c(C2NC(C)(C(=O)O)C3C(=O)N(c4ccccc4OC)C(=O)C23)c1 (stereo unspecified) | 0 | 5.1* | 0 | -7 | 1 | 4
COc1ccc(-c2nc3n(n2)C(c2cccnc2)C2=C(CCCC2=O)N3)cc1OC (stereo unspecified) | 1 | 0 | 0 | 6 | . | .
NC(=O)COC(=O)CCN1c2ccccc2Sc2ccccc21 | -8 | 9.8* | -1 | 16 | 0 | -13
SMILES | MITF inh | GPR151 activ | FBW7 act | TEAD-YAP inh | GPR151 conf act | GPR119 counter
COc1ccc(-n2c(-c3cccc([N+](=O)[O-])c3)n[nH]c2=S)cc1 | 2 | 1 | 0 | -2 | . | .
CCC(Sc1nnc2c3cc(Br)ccc3n(C)c2n1)C(=O)Nc1ccc(S(N)(=O)=O)cc1 (stereo unspecified) | 3 | 8.5* | 0 | -10 | 0 | 10
O=C(c1ccc(F)cc1)N1CCN(c2cc(N3CCOCC3)c(F)cc2[N+](=O)[O-])CC1 | 17 | -1 | 0 | 9 | . | .
COc1ccc(/C=C2\SC(=N)N(c3nccs3)C2=O)cc1OC | -4 | 5.7* | 0 | 1 | 0 | -3
CSc1cccc(CN2CCN3C(=O)[C@H](Cc4ccccc4)NC(=O)[C@H]3C2)c1 | 7 | -1 | 0 | 6 | . | .
COc1ccc(/C=C2\SC(=N)N(C)C2=O)cc1OC | 9 | 0 | 0 | -8 | . | .
O=C(c1cc2c(=O)oc3ccccc3c2s1)N1CCN(Cc2ccc3c(c2)OCO3)CC1 | -18 | 2 | 0 | -3 | . | .
COc1cccc(/C=N/NC(=S)Nc2cccnc2)c1 | 0 | 2 | 0 | -23 | . | .
O=C(NCCCS(=O)(=O)N1CCN(c2ncccn2)CC1)c1ccccc1 | 8 | -1 | 0 | -1 | . | .
COc1ccc(-c2noc(CN3CCN(c4ccc(F)cc4)CC3)n2)c(OC)c1OC | 11 | 6.5* | 0 | 0 | 0 | -9
CN(Cc1ccccc1)C(=O)Cn1cccc1 | 4 | -1 | 0 | -6 | . | .
COC(=O)CCS(=O)(=O)c1ccc(Oc2ccc(S(=O)(=O)CCC(=O)OC)cc2)cc1 | 1 | 5.7* | 0 | 14 | 1 | -3
OCCNc1nc(-c2csc3ccccc23)nc2c1ncn2Cc1ccc(C(F)(F)F)cc1 | 4 | 6.1* | 0 | 3 | 1 | 1
CC1CCc2c(sc(NC(=O)/C=C/c3ccc(F)cc3)c2C#N)C1 (stereo unspecified) | -1 | 1 | 0 | -4 | . | .
Cc1c(Cl)cccc1NC(=O)CSc1nccc(=O)[nH]1 | 6 | 5.3* | 0 | 11 | 0 | 10
c1ccc(CNc2nc(Nc3ccccn3)nc3c2ncn3-c2ccsc2)cc1 | 12 | -2 | 0 | 5 | . | .
CC(C)C[C@H]1NC(=O)[C@@H]2C[C@H](NCc3nc(-c4ccc(F)cc4)cs3)CN2C1=O | -14 | -1 | 0 | -2 | . | .
Cn1cc(-c2nc(Nc3ccc(-n4cnc(N5CCOCC5)n4)cc3)ncc2F)cn1 | -4 | -1 | 0 | 22 | . | .
CCOc1ccc(NC2SC(=O)NC2=O)cc1 (stereo unspecified) | -2 | 5.0* | 0 | 9 | -1 | -9
CC(C)(C)NC(=O)Cn1cc(S(=O)(=O)Cc2ccccc2)c2ccccc21 | 1 | 8.3* | 0 | -11 | 0 | -3
CCc1ccc(CNC(=O)CN2C(=O)C(CC)Sc3ccccc32)cc1 (stereo unspecified) | 8 | -1 | 1 | 13 | . | .
Fc1cccc(Nc2nc3nonc3nc2Nc2cccc(F)c2)c1 | -5 | 0 | 0 | 24 | . | .
CC(=O)c1cccc(-c2nc(NC3CC3)c3ncn(C4CCCCC4)c3n2)c1 | 15 | 9.4* | 0 | -6 | -1 | -7
Nc1cc(Sc2ccc(F)cc2)cc([N+](=O)[O-])c1 | -1 | 5.1* | 0 | -6 | 0 | -4
O=C(CNC(=O)c1cccc(F)c1)N/N=C/c1cc(I)ccc1O | 8 | 5.0* | 0 | 12 | 0 | 3
CCNC(=O)C(C)Oc1ccc(Cl)cc1C (stereo unspecified) | -8 | 5.5* | 0 | 2 | 0 | 5
O=C(NCC1CCCO1)c1ccc(CNc2nc(=S)[nH]c3ccccc23)cc1 (stereo unspecified) | 9 | 1 | 0 | 5 | . | .
CCOCC(=O)Nc1ccc(-c2nnc(CC)o2)cc1 | -15 | 2 | 0 | 1 | . | .
